Assay outcomes from PubChem BioAssay.
An excerpt weighted towards active compounds, which were near 3% of everything screened.
GDH-TPI inh: GDH-TPI coupled enzyme inhibition counter-screen | GDH-TPI coupled enzyme counterscreen, NADH absorbance | hit rate 1.2% among 360,000 | inhibition, % at 4.8 µM; in the data active means inhibition above about 30%;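 further: 0% = DMSO wells and 100% = wells lacking the enzyme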
Vc quorum ag: inducers of Vibrio cholerae quorum light production without autoinducers; V. cholerae BH1578 lux reporter, luminescence, 6 h; activation, % at 18.7 µM; hit rate 0.16% among 350,000; in the data active means activation mostly above about 9.7%, no sharp cut-off
BioA inh: blocks M. tuberculosis BioA enzyme activity | inhibition, % at 9.99 µM | AID 602481 | hit rate 0.096% among 360,000 | purified M. tuberculosis BioA enzyme, plate reader; in the data active means inhibition above about 40%
Mtb FBA inh: inhibits M. tuberculosis FBA enzyme; P9WQA3; purified M. tuberculosis FBA, fluorescence read-out; inhibition, % at 1 µM; hit rate 2.3% among 360,000; AID 588726; in the data active means inhibition above about 27%;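 further: 0% = vehicle and 100% = reference inhibitor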
Target sequence (P9WQA3 whole entry, looked up): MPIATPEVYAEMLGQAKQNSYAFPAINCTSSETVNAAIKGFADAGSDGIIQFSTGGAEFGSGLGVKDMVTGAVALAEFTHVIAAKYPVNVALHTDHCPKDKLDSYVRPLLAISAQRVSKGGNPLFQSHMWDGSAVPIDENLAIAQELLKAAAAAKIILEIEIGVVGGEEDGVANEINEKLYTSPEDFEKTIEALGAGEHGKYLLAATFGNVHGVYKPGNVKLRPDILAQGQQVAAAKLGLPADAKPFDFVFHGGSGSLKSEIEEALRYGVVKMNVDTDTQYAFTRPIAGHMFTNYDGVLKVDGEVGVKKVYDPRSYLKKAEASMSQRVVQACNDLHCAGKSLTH
The depositor's hits bear a star; i = inactive; · = no result shown; + = active, no number.

SMILES | GDH-TPI inh | Vc quorum ag | BioA inh | Mtb FBA inh
CCc1cc(C(=O)c2ccc(OC)cc2)c(N)s1 | -1.6 | 0.0 | 4.5 | 2.2
COCC(=O)N[C@@H]1CC[C@H](CC(=O)N2CCCCC2)O[C@@H]1CO | · | · | -0.8 | ·
CCOC(=O)C(C)N1N=C(/C=C/c2ccc(C)cc2)CCC1=O (configuration not stated) | 38.8* | i | 1.3 | -3.6
COc1ccc2oc(C(=O)OC(C)C(=O)Nc3ccc(N4CCOCC4)cc3)c(C)c2c1 (configuration not stated) | 12.6 | -0.6 | -2.4 | 6.1
Cc1cccc(Nc2nc(C)nc3c2oc2ccccc23)c1 | 4.4 | i | 2.4 | 3.6
CCOC(=O)c1cc(-c2ccc(/C=N\n3cnnc3)o2)ccc1Cl | 46.5* | i | 1.4 | 0.6
O=C1c2cccc3cccc(c23)C(=O)N1c1ccccc1Cl | 32.5* | i | -1.0 | 24.8
CC(=O)Nc1oc(-c2cccc3ccccc23)nc1C#N | 5.2 | -0.4 | 7.8 | 163.5*
COC(=O)c1ccc(COc2ccc(/C=C(\C#N)c3nc4ccccc4[nH]3)cc2OC)o1 | 32.1* | -0.2 | -3.3 | 6.0
COc1ccc2oc(=O)c(C(=O)Oc3ccc(NC(C)=O)cc3)cc2c1 | 17.7 | i | · | 31.3*
COC(=O)Cn1c(=NC(=O)c2cc(OC)cc(OC)c2)sc2cc(OC)ccc21 | 11.6 | i | -0.2 | -2.1
O=C(NCCNC(=O)c1ccco1)c1ccco1 | 7.8 | -0.2 | -6.1 | 0.7
Cc1ccc(C(=O)N/N=C/c2cn(Cc3ccccc3)c3ccccc23)cn1 | 23.8 | -1.2 | · | -2.5
COc1ccc(CN(C)C[C@@H]2Oc3ccc(NS(=O)(=O)c4ccc(C)cc4)cc3CC(=O)N([C@H](C)CO)C[C@H]2C)cc1 | · | · | 3.3 | ·
CCCN(CCC)CCCNC(=S)Nc1ccc2nc(N3CCN(C)CC3)cc(C)c2c1 | 32.5* | -0.4 | 0.2 | 14.3
C[C@H]1CN([C@@H](C)CO)S(=O)(=O)c2ccc(C#CC3(O)CCCC3)cc2O[C@@H]1CN(C)C(=O)c1ccccc1 | · | · | 3.1 | ·
CCCC#Cc1cnc2c(c1)C(=O)N([C@H](C)CO)C[C@H](C)[C@H](CN(C)S(C)(=O)=O)O2 | · | · | -0.8 | ·
O=C1N=C(N2CCCCC2)S/C1=C\c1ccccc1F | 45.2* | -0.4 | 2.0 | -1.6
O=c1cc(-c2ccc(O)c(-c3c(O)cc(O)c4c(=O)cc(-c5ccc(O)cc5)oc34)c2)oc2cc(O)cc(O)c12 | 33.5* | i | -1.0 | -1.2
CN(C)c1ccc2cc(S(=O)(=O)O)cc(O)c2c1 | 15.3 | 13.0 | -4.6 | 169.2*
Cc1cc(=O)oc2cc(NC(=O)CCOc3ccccc3)ccc12 | 16.5 | -0.5 | -2.3 | 20.2
COc1cccc(-c2nnc(-c3ccc(C)o3)o2)c1 | 0.9 | -0.3 | · | 178.7*
COCC(=O)N1C[C@@H](C)[C@@H](OC)CN(C)C(=O)c2ccc(NC(=O)Nc3ccccc3)cc2OC[C@@H]1C | · | · | 0.2 | ·
COc1ccc2sc(-c3ccc(N(C)C)cc3)c(C#CC(C)(C)O)c2c1 | 22.9 | i | -1.3 | +
O=C(N/N=C/C=C\c1ccco1)c1cccnc1 | 32.7* | 1.1 | 0.3 | -2.8
SMILES | GDH-TPI inh | Vc quorum ag | BioA inh | Mtb FBA inh
COCC(=O)Nc1ccc2c(c1)[C@@H]1C[C@H](CC(=O)N3CCOCC3)O[C@@H](CO)[C@@H]1O2 | · | · | -1.1 | ·
O=C1C2C3C=CC(CC3)C2C(=O)N1/N=C/c1ccc(O)cc1 (configuration not stated) | 31.9* | -1.8 | -3.1 | -2.3
COc1ccccc1Oc1c(C)oc2c(CN3CCOCC3)c(O)ccc2c1=O | 20.6 | -0.7 | · | 180.5*
Fc1ccccc1/C=N/Nc1ncnc2nc[nH]c12 | 28.4 | · | 4.1 | -2.1
CCn1cc(/C=C(\NC(=O)c2ccccc2F)C(=O)N2CCCC2)c2ccccc21 | 31.8* | 0.9 | 0.2 | -6.4
O=C1NCC2=C1C(c1ccccc1)Nc1ccccc1N2 (configuration not stated) | 31.7* | 8.3 | 0.7 | 5.5
C=CCN1N=C(/C=C/c2ccc(OC)cc2)CCC1=O | 34.0* | i | 0.0 | -0.6
COCCCNc1oc(-c2ccccc2Cl)nc1C#N | 15.6 | -2.7 | · | 8.4
CC(=O)OCC(=O)[C@@]12OC(C)(C)O[C@@H]1C[C@H]1[C@@H]3C[C@H](F)C4=CC(=O)C=C[C@]4(C)[C@@]3(F)[C@@H](O)C[C@@]12C | · | 21.2* | 3.1 | ·
Cc1ccc(-c2cnc3c(c2)C(=O)N([C@H](C)CO)C[C@H](C)[C@H](CN(C)CC2CCOCC2)O3)cc1 | · | · | 1.0 | ·
NNC(=S)NC1CC2CC1C1C=CCC21 (configuration not stated) | 8.1 | i | -1.4 | 0.0
COc1cc(/C=N/NC(=O)c2ccc(-c3ccccc3)cc2)cc(OC)c1OC | 9.2 | -0.4 | · | 2.2
COc1ccc(C2C=C(c3ccccc3)Nc3ncnn32)cc1 (configuration not stated) | 13.6 | -0.9 | · | 117.5*
CCN(C(=O)c1cc2c(=O)n3ccccc3nc2n1C)C1CCCCC1 | 0.5 | -5.6 | 0.9 | +
COc1ccc(NC(=O)N2C[C@H](O)COC[C@@H]3O[C@@H](CC(=O)N4CCOCC4)CC[C@H]32)cc1 | · | · | -0.1 | ·
C[C@@H]1CN([C@@H](C)CO)C(=O)c2cccc(NC(=O)Nc3ccc(F)cc3)c2O[C@@H]1CN(C)CC1CC1 | · | · | 0.9 | ·
C[C@@H]1CN([C@@H](C)CO)C(=O)c2cc(NS(=O)(=O)c3cccs3)ccc2O[C@@H](C)CCCCO[C@@H]1CN(C)Cc1ccc(C(F)(F)F)cc1 | · | · | -0.7 | ·
COC1=C/C(=C/c2c(O)c(C#N)c3ccccn23)C=CC1=O | 44.2* | i | · | 7.6
Cc1no[n+]([O-])c1COc1ccc(/C=C2\NC(=S)NC2=O)cc1 | 39.2* | -0.3 | · | 2.7
COc1ccc(NC(=O)Nc2ccc3c(c2)[C@H]2C[C@@H](CC(=O)NCc4ccccn4)O[C@@H](CO)[C@H]2O3)cc1 | · | · | 0.6 | ·
CCOc1ccccc1N(C)C(=O)c1cc2c(=O)n(CC)c3ccccc3c2s1 | 41.6* | 3.7 | -0.1 | 4.0
CC(C)=CC(O)C/C(C)=C/COc1ccc2ccc(=O)oc2c1 (configuration not stated) | 16.7 | -0.7 | 5.6 | 83.0*
CC(Oc1cc2oc(=O)c3c(c2cc1Cl)CCCC3)C(=O)NCc1ccccn1 (configuration not stated) | 12.6 | -0.7 | 9.8 | 13.8
CCCCC1(C)Nc2ccccc2-c2nc3ccccc3n21 (configuration not stated) | 8.3 | -0.4 | 0.0 | +
Cc1nc2scc(C)n2c(=O)c1S(=O)(=O)NCc1ccccc1 | 37.9* | i | -3.8 | 23.8
COCC(C)NC(=O)c1cc2cc(OC)ccc2[nH]1 (configuration not stated) | 4.0 | -0.3 | · | 46.5*
COc1ccc(/C=C\C(=O)c2c(O)ccc3c(C)cc(=O)oc23)cc1 | 49.1* | i | 1.9 | 3.1
COc1ccc(/C=C/C(=O)N(c2ccccn2)C2CCCCC2)cc1OC | 82.8* | -0.4 | · | 5.9
